Laboratory results published in PubChem BioAssay AID1159580 (chemical genetic matrix, 2015).
Hit rate of the full screen: of about 5,500 compounds, about 2,000 (36%) were called active. About 18% were inconclusive and are not listed. Rule as the data show it: active = normalized growth mostly below about 0.91 (no sharp cut-off); inconclusive = no clear call, values can overlap the other calls; inactive = mostly above about 0.92. The list shows a part of the results.

Assay: chemical genetic growth profiling, strain panel (AID 1159580);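 also: tested at 20 µM; growth read once vehicle control cultures reached saturation at 30 °C; 1 = growth at the plate median or of vehicle wells; lower values mean less growth of the strain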
Conditions: S. cerevisiae deletion strains, growth OD
[1] = locus YAL021C, strain ccr4, hits give low values
[2] = locus YAL026C, strain drs2, hits give low values
[3] = locus YAL030W, strain snc1, hits give low values
[4] = locus YBL061C, strain skt5, hits give low values
[5] = locus YBR009C, strain hhf1, hits give low values
[6] = locus YBR023C, strain chs3, hits give low values
[7] = locus YBR171W, strain sec66, hits give low values
[8] = locus YBR231C, strain swc5, hits give low values
[9] = locus YBR279W, strain paf1, hits give low values
[10] = locus YCL011C, strain gbp2, hits give low values
[11] = locus YCL016C, strain dcc1, hits give low values
[12] = locus YCL061C, strain MRC1, hits give low values
[13] = locus YCL069W, strain vba3, hits give low values
[14] = locus YCR088W, strain abp1, hits give low values
[15] = locus YDL005C, strain med2, hits give low values
[16] = locus YDL040C, strain nat1, hits give low values
[17] = locus YDR001C, strain nth1, hits give low values
[18] = locus YDR069C, strain doa4, hits give low values
[19] = locus YDR137W, strain rgp1, hits give low values
[20] = locus YDR159W, strain sac3, hits give low values
[21] = locus YDR297W, strain sur2, hits give low values
[22] = locus YDR334W, strain swr1, hits give low values
[23] = locus YDR335W, strain msn5, hits give low values
[24] = locus YDR392W, strain spt3, hits give low values
[25] = locus YEL003W, strain gim4, hits give low values
[26] = locus YEL037C, strain rad23, hits give low values
[27] = locus YEL061C, strain CIN8 (second series), hits give low values
[28] = locus YER015W, strain faa2, hits give low values
[29] = locus YER016W, strain bim1, hits give low values
[30] = locus YER111C, strain swi4, hits give low values
[31] = locus YER155C, strain BEM2 (second series), hits give low values
[32] = locus YFR010W, strain ubp6, hits give low values
[33] = locus YGL167C, strain pmr1, hits give low values
[34] = locus YGL173C, strain kem1, hits give low values
[35] = locus YGL227W, strain vid30, hits give low values
[36] = locus YGL240W, strain doc1, hits give low values
[37] = locus YGL253W, strain hxk2, hits give low values
[38] = locus YHR013C, strain ard1, hits give low values
[39] = locus YHR027C, strain rpn1, hits give low values
[40] = locus YHR030C, strain SLT2, hits give low values
[41] = locus YHR079C, strain IRE1, hits give low values
[42] = locus YHR142W, strain chs7, hits give low values
[43] = locus YJL092W, strain hpr5, hits give low values
[44] = locus YJL095W, strain BCK1 (second series), hits give low values
[45] = locus YJL095W, strain BCK1, hits give low values
[46] = locus YJL115W, strain asf1, hits give low values
[47] = locus YJL129C, strain trk1, hits give low values
[48] = locus YJL154C, strain vps35, hits give low values
[49] = locus YJL164C, strain tpk1, hits give low values
[50] = locus YJL166W, strain qcr8, hits give low values
[51] = locus YJL187C, strain SWE1, hits give low values
[52] = locus YJR066W, strain TOR1, hits give low values
[53] = locus YKL160W, strain elf1, hits give low values
[54] = locus YKR026C, strain gcn3, hits give low values
[55] = locus YKR091W, strain srl3, hits give low values
[56] = locus YLL001W, strain dnm1, hits give low values
[57] = locus YLL026W, hits give low values
[58] = locus YLL041C, strain sdh2, hits give low values
[59] = locus YLR027C, strain aat2, hits give low values
[60] = locus YLR113W, strain HOG1, hits give low values
[61] = locus YLR221C, strain rsa3, hits give low values
[62] = locus YLR258W, strain gsy2, hits give low values
[63] = locus YLR262C, strain YPT6 (second series), hits give low values
[64] = locus YLR320W, strain mms22, hits give low values
[65] = locus YLR342W, strain FKS1, hits give low values
[66] = locus YLR357W, strain rsc2, hits give low values
[67] = locus YLR370C, strain arc18, hits give low values
[68] = locus YLR384C, strain iki3, hits give low values
[69] = locus YML120C, strain ndi1, hits give low values
[70] = locus YMR058W, strain fet3, hits give low values
[71] = locus YMR125W, strain sto1, hits give low values
[72] = locus YMR129W, hits give low values
[73] = locus YMR205C, strain PFK2, hits give low values
[74] = locus YMR231W, strain pep5, hits give low values
[75] = locus YNL071W, strain lat1, hits give low values
[76] = locus YNL183C, strain NPR1, hits give low values
[77] = locus YNL209W, strain ssb2, hits give low values
[78] = locus YNL248C, strain rpa49, hits give low values
[79] = locus YNL322C, strain KRE1 (second series), hits give low values
[80] = locus YNR049C, strain mso1, hits give low values
[81] = locus YOR001W, strain rrp6, hits give low values
[82] = locus YOR070C, strain gyp1, hits give low values
[83] = locus YOR080W, strain dia2, hits give low values
[84] = locus YOR083W, strain WHI5, hits give low values
[85] = locus YOR106W, strain vam3, hits give low values
[86] = locus YOR231W, strain MKK1, hits give low values
[87] = locus YOR265W, strain rbl2, hits give low values
[88] = locus YOR270C, strain vph1, hits give low values
[89] = locus YOR290C, strain snf2, hits give low values
[90] = locus YPL051W, strain arl3, hits give low values
[91] = locus YPL078C, strain atp4, hits give low values
[92] = locus YPL106C, strain sse1, hits give low values
[93] = locus YPL240C, strain hsp82, hits give low values
[94] = locus YPL256C, strain CLN2, hits give low values

Measured: normalized growth

CC(=O)[C@H]1CCC2C3CC=C4C[C@@H](OC(=O)CCC(=O)O)CC[C@]4(C)C3CC[C@@]21C (stereo not given in full)
active: [5] 0.899 | [19] 0.556 | [24] 0.466 | [31] 0.842 | [34] 0.898 | [47] 0.804 | [63] 0.57 | [64] 0.796 | [69] 0.9 | [73] 0.822 | [75] 0.845
inactive: [1] 0.975 | [2] 0.913 | [3] 0.969 | [4] 0.964 | [6] 0.96 | [7] 0.898 | [8] 0.975 | [9] 0.961 | [10] 0.957 | [11] 0.965 | [12] 0.962 | [13] 0.983 | [14] 0.966 | [15] 0.941 | [16] 0.973 | [17] 0.971 | [18] 0.966 | [20] 0.943 | locus YDR195W, strain ref2 1.03 | [21] 0.95 | [22] 0.989 | [23] 0.977 | [25] 0.968 | [26] 0.972 | [27] 0.97 | [28] 0.985 | [29] 0.969 | [30] 0.953 | [32] 0.966 | [33] 0.928 | [35] 0.973 | [36] 0.939 | [37] 0.971 | [38] 0.941 | [39] 0.978 | [40] 0.997 | [41] 0.974 | [42] 0.932 | [43] 0.966 | [44] 0.971 | [45] 0.913 | [46] 0.99 | [48] 0.988 | [49] 0.955 | [50] 0.929 | [51] 0.968 | [52] 0.942 | [53] 0.951 | [54] 0.962 | [55] 0.968 | [56] 0.948 | [57] 0.974 | [58] 0.985 | [59] 0.978 | [60] 0.855 | [61] 0.967 | [62] 0.956 | [65] 0.955 | [66] 0.989 | [67] 0.942 | [68] 0.97 | [70] 0.963 | [71] 0.938 | [72] 0.968 | [74] 0.975 | [76] 0.927 | [77] 0.969 | [78] 0.988 | [79] 0.969 | [80] 0.973 | [81] 0.952 | [82] 0.959 | [83] 0.95 | [84] 0.974 | [85] 0.953 | [86] 0.961 | [87] 0.981 | [88] 0.91 | [89] 0.908 | [90] 0.973 | [91] 0.956 | [92] 1 | [93] 0.971 | [94] 0.991

CC(C(=O)O)[C@H]1CCC2C3CC=C4C[C@@H](O)CC[C@]4(C)C3CC[C@@]21C (stereo not given in full)
inactive: [1] 0.939 | [3] 1.03 | [4] 1.03 | [5] 0.979 | [6] 1 | [7] 1.02 | [8] 1.04 | [9] 1.02 | [10] 1.03 | [11] 0.977 | [12] 1 | [13] 1.03 | [14] 1.04 | [15] 1.05 | [16] 1.04 | [17] 1.04 | [18] 0.988 | [20] 1.04 | [21] 1.02 | [22] 1.05 | [23] 1.02 | [25] 1.02 | [26] 1.03 | [27] 1.05 | [28] 1.01 | [29] 1.04 | [30] 1.02 | [31] 1.08 | [32] 0.953 | [33] 1.03 | [34] 0.981 | [35] 1.04 | [36] 1.03 | [37] 0.989 | [38] 1.04 | [39] 1.02 | [40] 1.04 | [41] 1.03 | [42] 0.967 | [43] 1.02 | [44] 1.03 | [45] 1.02 | [46] 1.04 | [47] 1.03 | [48] 1.04 | [49] 0.973 | [50] 0.97 | [51] 1.01 | [52] 0.98 | [53] 1 | [54] 1.04 | [55] 1.05 | [56] 1.01 | [57] 1.03 | [58] 1.03 | [59] 1.01 | [60] 1.06 | [61] 0.996 | [62] 1.02 | [64] 0.919 | [65] 1.03 | [66] 1.1 | [67] 1.01 | [68] 1.04 | [69] 1.01 | [70] 1 | [71] 1.03 | [72] 1.03 | [73] 1.02 | [74] 1.02 | [75] 0.989 | [76] 0.971 | [77] 1.03 | [78] 0.963 | [79] 1.06 | [80] 1.05 | [81] 0.997 | [82] 0.962 | [83] 1.03 | [84] 0.983 | [85] 1.01 | [86] 1.06 | [87] 1.02 | [88] 0.961 | [89] 0.995 | [90] 0.963 | [91] 1 | [93] 1.04 | [94] 1.06
active: [2] 0.627 | [19] 0.562 | locus YDR195W, strain ref2 1.35 [resistant] | [24] 0.733 | [63] 0.485 | [92] 1.26 [resistant]
